Laboratory results from the supplement of paper PMC7156485.
± gives the standard deviation of the averaged measurements.

Tests used:
Conditions in all cases: concentration: 10 µM; 24 h
HCC1569 [1] = assay: cell number relative to DMSO (% of DMSO); higher = more cells (less growth inhibition / toxicity)
Summary of the method: (§1)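 Six fields per well were imaged at ×10 after the cells were fixed in 3.7% formaldehyde and stained with a rabbit anti-H1.0 antibody, an AlexaFluor 647 secondary and DAPI. The HCC1569 and TDF cells had been plated at 800 per well in 384-well plates (RPMI, 10% FBS) and treated in triplicate with compounds at 10 µM for 24 h at 37 °C. The values are the median of replicates of H1.0 nuclear intensity or cell number, as percent of the plate control. Smoothing for positional effects was applied to HCC1569 data.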

TDF [2] = assay: as above
Summary of the method: as §1

TDF [3] = assay: H1.0 immunofluorescence intensity relative to DMSO (% of DMSO); higher = stronger H1.0 induction, active = 120 or more
Summary of the method: as §1

HCC1569 [4] = assay: H1.0 immunofluorescence intensity relative to DMSO (% of DMSO); higher = stronger H1.0 induction, active = 140 or more
Summary of the method: as §1
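Wherever H1.0 immunofluorescence intensity relative to DMSO is given: TDF is a line of transformed human dermal fibroblasts of mesenchymal origin.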
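Wherever cell number relative to DMSO is given: TDF denotes transformed human dermal fibroblasts of mesenchymal origin.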

Compound	cell number (HCC1569 [1])	cell number (TDF [2])	H1.0 immunofluorescence intensity (TDF [3])	H1.0 immunofluorescence intensity (HCC1569 [4])
Cn1c(=O)c2[nH]cnc2n(C)c1=O.Cn1c(=O)c2[nH]cnc2n(C)c1=O.NCCN [Aminophylline ethylenediamine]	103	102	98.7 (inactive)	93.8 (inactive)
N#CC(=Cc1ccc(O)c(O)c1)C(=O)Nc1ccccc1 [Tyrphostin AG 494]	87.1	94.9	88 (inactive)	108 (inactive)
CCCCCCCCCCCCCCCCCCCCCCCC(=O)O [Tetracosanoic acid]	99.5	104	98 (inactive)	104 (inactive)
C=CCCCCCCCCCC(=O)O [11-Dodecenoic acid]	97.4	98.7	102 (inactive)	103 (inactive)
CCC(c1ccc(O)cc1)C(CC)c1ccc(O)cc1 (centres undefined) [Hexestrol]	100	102	94.1 (inactive)	119 (inactive)
C=C1OC(CO)(n2cnc3c(N)ncnc32)C(O)C1O (centres undefined) [Decoyinine]	107	105	91.6 (inactive)	88.3 (inactive)
CCCCCCC=CCCCCCCCCC(=O)O [10(E)-Heptadecenoic acid]	97.6	95.4	98.4 (inactive)	98.8 (inactive)
Fc1ccc(C2CCNCC2COc2ccc3c(c2)OCO3)cc1 (centres undefined) [Paroxetine]	97.7	99.3	99.1 (inactive)	114 (inactive)
Clc1ccc(Nc2nnc(Cc3ccncc3)c3ccccc23)cc1 [Vatalanib]	103	103	97.2 (inactive)	105 (inactive)
N[C@H](C(=O)O)c1cccc(O)c1 [(S)-3-Hydroxyphenylglycine]	95.2	99.7	102 (inactive)	100 (inactive)
O=C(Nc1ccc(Cl)cc1)C1CCCN(C(=O)c2cccc(-c3ccco3)c2)C1 (centres undefined)	86.8	98.7	95.1 (inactive)	116 (inactive)
N=C(N)N1CCc2ccccc2C1 [Debrisoquin]	103	102	96 (inactive)	96.4 (inactive)
CC1(C)CCC(C)(C)c2cc(C(=O)Nc3ccc(C(=O)O)cc3)ccc21	101	104	91.8 (inactive)	109 (inactive)
CC(O)CCCC(O)C=CC1C(O)CC(O)C1CC=CCCCC(=O)O [19(R)-Hydroxy-prostaglandin F2a]	104	101	93.3 (inactive)	95.9 (inactive)
COc1cc(C(=O)OC2CC3CCC2(C)C3(C)C)ccc1O (centres undefined) [Tschimganine]	101	103	99.6 (inactive)	88.3 (inactive)
Cl.Clc1ccc(Cn2c(CN3CCCC3)nc3ccccc32)cc1 [Clemizole hydrochloride]	99	112	93.5 (inactive)	90.7 (inactive)
CC(C)N(CCC(=O)c1ccc2ccccc2c1)Cc1ccccc1.Cl	96.2	92.5	102 (inactive)	119 (inactive)
Cc1ccc(F)c(NC(=O)Nc2ccc(-c3cccc4[nH]nc(N)c34)cc2)c1	92.4	90.1	101 (inactive)	101 (inactive)
O=C(Nc1ccc(Oc2ccnc3[nH]ccc23)c(F)c1)c1cccn(-c2ccc(F)cc2)c1=O	102	103	95.1 (inactive)	111 (inactive)
CC(C)(Oc1ccc(C2CC2(Cl)Cl)cc1)C(=O)O (centres undefined) [Ciprofibrate]	104	110	97.8 (inactive)	98.1 (inactive)
CCCCC=CCCCCCCCCC(=O)O [10(E)-Pentadecenoic acid]	103	95.8	110 (inactive)	101 (inactive)
C[C@@H](Oc1cc(-c2cnn(C3CCNCC3)c2)cnc1N)c1c(Cl)ccc(F)c1Cl	59.6	36.3	161 (active)	136 (inactive)
Cl.N=C(N=C(N)N)N1CCOCC1 [Moroxydine.HCl]	106	120	98.7 (inactive)	88.6 (inactive)
CN(C)CCCCSC(=N)N.Cl.Cl	99.3	106	93.8 (inactive)	102 (inactive)
c1cc(OCCN2CCCCC2)cc(-c2n[nH]c3ccc(-c4ncn[nH]4)cc23)c1	88.3	107	84.6 (inactive)	115 (inactive)
NC(=O)c1nnn(Cc2cc(Cl)c(C(=O)c3ccc(Cl)cc3)c(Cl)c2)c1N	75	73.8	95.5 (inactive)	151 (active)

Compound	cell number (HCC1569 [1])	cell number (TDF [2])	H1.0 immunofluorescence intensity (TDF [3])	H1.0 immunofluorescence intensity (HCC1569 [4])
CCOc1cc2ncnc(Nc3cccc(Br)c3)c2cc1OCC [Compound 56]	76.2	94	92.6 (inactive)	144 (active)
Cc1ccc2c(c1)C(N1CCN(C)CC1)=Nc1cccnc1N2	103	102	89.8 (inactive)	99 (inactive)
Oc1cc(O)c2c(c1)OC(c1ccc(O)c(O)c1)C(O)C2 (single isomer, unassigned; (+)) [(+)-Catechine]	102	105	91.8 (inactive)	88.4 (inactive)
CC(=O)C1CCC2C3CCC4=CC(=O)CCC4(C)C3CCC12C (centres undefined) [Progesterone]	101.3 ± 0.57	99.1 ± 7.3	95.9 (inactive)	102 (inactive)
Cn1c(=O)c2c(ncn2C)n(C)c1=O [Caffeine]	102 ± 2.6	102 ± 7.9	96.1 (inactive)	91.3 (inactive)
Cc1ccc(S(=O)(=O)NC(=O)NN2CC3CCCC3C2)cc1 (centres undefined) [Gliclazide]	101	106	89 (inactive)	114 (inactive)
O=C1C(=O)C(c2ccc(O)c(O)c2)Oc2cc(O)cc(O)c21 (centres undefined) [2-(3,4-dihydroxyphenyl)-3,5,7-trihydroxy-4H-chromen-4-one]	81.2	74.4	103 (inactive)	158 (active)
CC(C)N=c1cc2n(-c3ccc(Cl)cc3)c3ccccc3nc-2cc1Nc1ccc(Cl)cc1	89.6	72.2	109 (inactive)	118 (inactive)
O=C(O)CCCC=CCC1C2CCC(O2)C1CNNC(=O)Nc1ccccc1 (centres undefined)	102	103	92.8 (inactive)	99.7 (inactive)
CCOc1ccc2c(c1)C(C)=CC(C)(C)N2 [Ethoxyquin]	100	104	96.1 (inactive)	98.9 (inactive)
CC(C)Cc1ccc(CC(=O)O)cc1 [(4-isobutylphenyl)acetic acid]	101	110	91.5 (inactive)	93.1 (inactive)
CCCCCCCCCCCCCC=CC(O)C(CO)NC(C)=O (centres undefined) [C2 Ceramide]	101	107	94.8 (inactive)	102 (inactive)
COc1ccc2cc1Oc1ccc(cc1)CC1c3c(cc4c(c3Oc3cc5c(cc3OC)CCN(C)C5C2)OCO4)CCN1C (centres undefined) [Cepharanthine]	95.3	83	108 (inactive)	129 (inactive)
CC(C)NCC(O)c1cc(O)cc(O)c1.CC(C)NCC(O)c1cc(O)cc(O)c1.O=S(=O)(O)O (centres undefined) [Metaproterenol hemisulfate]	102	106	92.1 (inactive)	93.4 (inactive)
NC(=O)c1ncn(C2OC(CO)C(O)C2O)c1O (centres undefined) [Mizoribine]	101	99.2	91.2 (inactive)	89.3 (inactive)
CCOC(=O)c1cnc2c(cnn2CC)c1NN=C(C)C.Cl [Etazolate hydrochloride]	107	101	86.8 (inactive)	99.5 (inactive)
CC(C)=CCCC(C)=CCCC(C)=CCCC(C)=CCCC(C)=CCCC(C)=CCCC(C)=CCCC(C)=CCCC(C)=CCO [Solanesol]	104	97.8	89.9 (inactive)	93.9 (inactive)
OCC1NC(CO)C(O)C1O [(2R,5R)-Bis(hydroxymethyl)-(3R,4R)-dihydroxypyrrolidine]	102	101	91.3 (inactive)	84.7 (inactive)
COc1ccc2c(c1)c(CC(=O)N1CCOCC1)c(C)n2C(=O)c1ccc(Cl)cc1 [Indomethacin morpholinylamide]	105	100	90.6 (inactive)	85.5 (inactive)
CCn1cc(C(=O)O)c(=O)c2ccc(C)nc21 [Nalidixic acid]	102	98.7	91.1 (inactive)	86.1 (inactive)
COC(=O)C1=C(C)NC(C)=C(C(=O)OCCN2CCN(C(c3ccccc3)c3ccccc3)CC2)C1c1cccc([N+](=O)[O-])c1 (centres undefined) [Manidipine]	106	109	90.4 (inactive)	111 (inactive)
CC(C)CCC[C@@H](C)[C@H]1CC[C@H]2[C@@H]3CC(=O)[C@H]4C[C@@H](O)CC[C@]4(C)[C@H]3CC[C@]12C [(3beta,5alpha)-3-hydroxycholestan-6-one]	105	92.5	98.5 (inactive)	98.6 (inactive)
COc1ccc2nc(S(=O)Cc3ncc(C)c(OC)c3C)[nH]c2c1 (centres undefined) [Omeprazole]	100	102	95.5 (inactive)	111 (inactive)
CC(C)(C)C1(O)CCN2CC3c4ccccc4CCc4cccc(c43)C2C1.Cl (single isomer, unassigned; (+)) [(+)-Butaclamol.HCl]	106	108	95.7 (inactive)	100 (inactive)
CCOC(=O)C1=C(C)NC(C)=C(C(=O)OCC)C1 [Diludin]	97.2	103	93.7 (inactive)	97.2 (inactive)
